Hits are enriched below; roughly 7.5% of the tested compounds scored in any of these assays.
Rab9 promoter act: qHTS Assay for Rab9 Promoter Activators; Huh7 Rab9 promoter-luciferase reporter, luminescence, 24 h; Potency, µM (highest dose often 9.22 µM), without a hit: at the top dose activation, negative = inhibition, usual class: activators; 320,000 compounds, 2.8% hits; AID 485297, 2010; further: % of control where 0% means no effect; nearly all actives have a fitted effect of over 60% in size
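Using Huh7 cells stably transfected with Rab9 promoter–luciferase, compounds were incubated 24 h at 37 °C, 5% CO2; luciferase luminescence was read 10 min after reagent addition.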
ELG1 genotoxic: qHTS screen for small molecules that induce genotoxicity in human embryonic kidney (HEK293T) cells expressing luciferase-tagged ELG1 | Potency, µM (highest dose often 46 µM), for inactives: at the highest dose activity change, positive = activation, actives largely listed as activators | HEK293T ELG1-luciferase reporter, luminescence, 16 h | AID 504466, 2011 | 330,000 compounds, 1.3% hits; further: % of control where 0% means no effect; nearly all actives have a fitted effect of over 60% in size
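HEK293T cells expressing luciferase-tagged ELG1 were exposed to compound or DMSO vehicle for 16 hr at 37 °C and 5% CO2. Luciferase activity was then measured with ONE-Glo after 30 min at room temperature.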
NPC1 prom act: qHTS Assay for NPC1 Promoter Activators. Potency, µM (highest dose often 9.22 µM), inactives show at the top dose activation, most hits filed as activators. AID 485313, 2010. Huh7 NPC1 promoter luciferase reporter, 24 h. 320,000 compounds, 2.4% hits; further: % of control where 0% means no effect; nearly all actives have a fitted effect of over 60% in size
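Readout is luciferase luminescence, reflecting NPC1 promoter activation in stably transfected Huh7 cells after 24 h compound exposure at 37 °C in reduced-serum medium with 10% FBS.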
FLuc modulator: qHTS profiling assay for firefly luciferase inhibitor/activator using purifed enzyme and Km concentrations of substrates (counterscreen for miR-21 project); Luciferin 4-monooxygenase (Photinus pyralis), P08659; purified FLuc, Km substrates, luminescence inhibition; Potency, µM (series often up to 57.5 µM), inactives show at the top dose activity change, negative = inhibition, actives largely listed as inhibitors; 360,000 compounds, 6.9% hits; AID 588342, 2011;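 further: plate controls were vehicle for no effect and reference inhibitor for full effect; nearly all actives have a fitted effect of over 55% in size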
Target sequence (P08659 whole entry, looked up): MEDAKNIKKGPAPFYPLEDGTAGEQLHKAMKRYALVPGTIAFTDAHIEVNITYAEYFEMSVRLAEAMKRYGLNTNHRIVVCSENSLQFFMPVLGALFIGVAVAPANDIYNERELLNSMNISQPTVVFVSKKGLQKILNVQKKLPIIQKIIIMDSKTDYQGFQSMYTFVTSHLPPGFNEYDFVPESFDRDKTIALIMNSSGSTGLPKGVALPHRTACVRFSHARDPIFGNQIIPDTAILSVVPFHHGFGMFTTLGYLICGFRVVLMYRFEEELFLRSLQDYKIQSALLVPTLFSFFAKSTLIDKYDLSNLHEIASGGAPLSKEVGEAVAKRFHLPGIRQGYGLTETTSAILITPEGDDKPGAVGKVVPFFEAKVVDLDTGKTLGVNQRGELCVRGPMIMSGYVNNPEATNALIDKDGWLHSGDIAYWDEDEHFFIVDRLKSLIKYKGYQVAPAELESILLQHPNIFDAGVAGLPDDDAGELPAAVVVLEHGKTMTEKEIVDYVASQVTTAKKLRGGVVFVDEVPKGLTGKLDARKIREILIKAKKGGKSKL
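Biochemical qHTS of compounds, final roughly 60 µM downward over six points, against 10 nM purified firefly luciferase using Km concentrations of substrates (10 uM D-luciferin, 10 uM ATP) in Tris acetate pH 7.5 buffer; luminescence output.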
KinaseGlo FLuc: Counterscreen for Luciferase (Kinase-Glo TM) Inhibition | Luciferin 4-monooxygenase (Photuris pensylvanica), Q27757 | Kinase-Glo luciferase, ATP luminescence, 8 min | Potency, µM (titrated, usually from 38.3 µM), for inactives: top-dose activity change, negative = inhibition, most hits filed as inhibitors | 200,000 compounds, 0.28% hits | AID 1379, 2008; further: on the % scale 0 is the no-effect control and ±100 the full control effect; nearly all actives have a fitted effect of over 60% in size
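Light output from Kinase-Glo luciferase with luciferin and 10 uM ATP in 50 mM imidazole pH 7.2, KCl, MgCl2, Tween 20, BSA; compound pin-delivered, 8-min ambient incubation, then luminescence read.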
SMN2 splice enh: qHTS Assay for Enhancers of SMN2 Splice Variant Expression; HEK293 SMN2-luciferase splicing reporter, luminescence, 30-36 h; Potency, µM (top dose mostly 46.1 µM), inactives show at the top dose activity change, positive = activation, usual class: activators; 210,000 compounds, 2.8% hits; further: % of control where 0% means no effect; nearly all actives have a fitted effect of over 55% in size
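HEK293 cells carry an SMN2 minigene-luciferase reporter in which exon 7 inclusion puts luciferase in frame. Cells were seeded at 2000 cells/well, attached for 10-12 hours, then exposed to compounds for 30-36 hours at 37C before ONE-Glo luminescence.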
Starred values were filed as active, the others as inactive; ? = inconclusive; / = not tested or not shown; [ ] = another dose, or the depositor's remark. The call rests on the fitted dose curve; in most records, active means well fitted curve in the direction sought with a large enough effect; inconclusive means small, poorly fitted or top-dose-only effect, or another doubt; inactive means no such curve, though single readings can be large; an effect the other way counts as inactive or inconclusive. Potency means the concentration at half of the fitted maximal effect.

SMILES | Rab9 promoter act | ELG1 genotoxic | NPC1 prom act | FLuc modulator | KinaseGlo FLuc | SMN2 splice enh
O=C(NCC(=O)N1CCCCC1)c1sc2ccccc2c1Cl | 2.24µM* | ? | 1.78µM* | 8.49µM* | / | /
CC(C)(C)c1ccc(OCC(=O)O)c(Cl)c1 | / | / | / | / | -0.3%[7.66 µM] | -6.7%[9.22 µM]
CC(C)Cc1nn2c(=O)cc(COC(=O)c3ccc(NC(=O)C4CCCCC4)cc3)nc2s1 | / | / | / | -4.1% | / | /
CCN(CC)c1ccc(C(=O)NCc2nc3cccnc3n2Cc2ccc(C)cc2)cc1 | / | / | / | -0.7% | / | /
COc1cc(/C=N/c2oc(C)c(C)c2C#N)cc(Br)c1O | -2.6% | 0.2% | -0.9% | 15.1µM* | / | /
O=C(CCNS(=O)(=O)c1ccccc1)OCC(=O)c1ccc(Br)cc1 | -2.8% | 1.7% | -2.6% | 1.1% | / | /
CC(C)=CC(=O)Nc1ccc(Cl)cc1 | 1.41µM* | ? | 1.58µM* | 10.7µM* | -7.0% | 14.1µM*
Cc1cc2c(c(=O)n1Cc1ccccc1)C1O[C@](CCCCN3C(=O)c4ccccc4C3=O)(Cc3cc(C#N)ccc31)O2 | -4.3%[1.84 µM] | / | 1.1%[1.84 µM] | 0.5%[11.5 µM] | / | /
COCCn1c(C)cc(C(=O)COC(=O)c2cncc(Br)c2)c1C | ? | ? | ? | 7.57µM* | -1.4% | -5.9%
CCOc1ccc2nc(NC(=O)C3CSC4(C)CCC(=O)N34)sc2c1 (stereo not drawn) | 19.5% | 1.2% | 1.1% | 21.3µM* | / | /
COc1ccc2nc(NC(=O)c3ccccc3C(=O)O)sc2c1 | -0.5%[1.84 µM] | 2.3% | -2.2% | 9.53µM* | / | /
Nc1ccc(-c2nnn(Cc3ccccc3F)n2)cc1 | ? | ? | ? | 15.1µM* | / | /
Fc1ccccc1COc1ccc(C(=S)N2CCCC2)cc1 | ? | ? | ? | 16.9µM* | / | /
CC(=O)N/C(=C/c1ccc2c(c1)OCO2)C(=O)NCc1ccccc1 | -3.8% | 2.5% | -0.5% | 1.4% | 2.2% | -11.4%
CS(=O)(=O)N(CC(=O)N1CCN(Cc2ccccc2)CC1)c1cccc([N+](=O)[O-])c1 | -0.4% | -7.5% | 0.1% | -0.3% | / | /
O=C(OC1Cc2c(O)cc(O)cc2OC1c1cc(O)c(O)c(O)c1-c1c(C2Oc3cc(O)cc(O)c3CC2OC(=O)c2cc(O)c(O)c(O)c2)cc(O)c(O)c1O)c1cc(O)c(O)c(O)c1 (stereo not drawn) | / | / | / | / | -2.5% | 7.8%
COc1ccc(Cl)cc1NC(=O)CN(C)C(=O)CCCNC(=O)c1ccc(Cl)cc1 | -4.0% | 0.7% | -1.1% | 13.5µM* | / | /
Cc1ccc(/C=N/N2CCN(c3ccccc3)CC2)cc1 | 3.55µM* | ? | ? | -19.2% | -1.7% | ?
CCOC(=O)Cc1csc(SCn2nnc3ccccc3c2=O)n1 | -0.4% | 1.5% | 3.4% | -2.8% | -4.6% | 4.8%
COc1ccc(CCNC(=O)CCc2c(C)c3cc4c(C)coc4cc3oc2=O)cc1 | / | / | / | -9.8% | / | 18.3%
Cc1ccnc(Nc2nc(-c3c(C)nc4sccn34)cs2)c1 | -3.7% | -6.0% | 11.2% | 8.49µM* | 18.5% | -70.9%
Oc1[nH]c2ccccc2c1N=Nc1c(F)c(F)c(Cl)c(F)c1F | ? | 3.8% | 24.4% | -3.1% | / | /
CCN(CC)c1ccc(C(=O)NCc2ccc3c(c2)CCN3C(=O)c2ccc(F)cc2)cc1 | / | / | / | -15.6% | / | /
Cc1ccc(NC(=O)c2ccccc2)cc1 | 2.24µM* | ? | 2µM* | 6.01µM* | -16.1% | 14.1µM*
COc1ccc(OC)c(C(=O)COC(=O)c2ccccc2O)c1 | -0.6% | 15.1% | 24.1% | 12µM* | -6.9% | 5.4%

Assay outcomes: PubChem BioAssay, National Center for Advancing Translational Sciences (NCATS)
